This is part of a sample that, as a whole, favours compounds with a hit. Of some 83,000 tested, about 20% had one in any assay.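 Negative percent growth values reflect cell death: -40 means 40% of the cells present at the start died, and -100 means all died.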 Activity calls are given as the source filed them. How the source made its calls: active means growth percent below 10; inactive means the rest.
Test system: SF-539 CNS
Assay: NCI-60 one-dose screen, 48 h (100 = growth as untreated, 0 = no growth, -100 = all killed)
Conditions: 10 µM unless noted

SMILES	growth
CC(C)C1=NOC(=O)C1=Cc1cn(-c2ccccc2)nc1-c1ccccc1	91.3% (inactive)
CCN(CC)CCCNCc1cc(-c2ccccc2)nc2ccccc12	32.7% (inactive)
CCOC(=O)CCC[P+](c1ccccc1)(c1ccccc1)c1ccccc1	89.5% (inactive)
Cc1cccc(C[C@H](NC(=O)Nc2ccc(Cl)cc2F)C(=O)N[C@@H]2C(=O)N3C[C@H](O)C[C@H]3C(=O)N3CCN(C)C[C@H]3C(=O)N[C@@H](C)C(=O)N3C[C@H](C)C[C@H]3C(=O)O[C@H]2C)c1	53.8% (inactive)
COc1cc(C)cc2oc3oc(=O)c(C(=O)c4cc5cc(Br)ccc5o4)cc3c(=O)c12	96.8% (inactive)
COc1ccc(CC(C#N)c2ccc(Cl)cc2)cc1 (configuration not stated)	85.1% (inactive)
Clc1ccc(/C=N/Nc2nc3ccccc3s2)c(Cl)c1	100% (inactive)
Nc1nc(SCc2cccc([N+](=O)[O-])c2)c2[nH]cnc2n1	103% (inactive)
COC(=O)[C@]12CCC(C)(C)C[C@H]1C1=CC[C@@H]3[C@@]4(C)C/C(=C/c5cccnc5)C(=O)C(C)(C)[C@@H]4CC[C@@]3(C)[C@]1(C)CC2	-76.6% [100 µM] (active)
Cn1cc(-c2nnc(-c3cn(C)c4ncccc34)o2)c2ccccc21	27.7% (inactive)
Cc1ccc(C2=C/C(=C/c3ccc(Br)cc3)C(=O)N2CCc2ccc(S(N)(=O)=O)cc2)cc1	97.4% (inactive)
COc1ccc2nc3cc(Cl)ccc3c(Nc3ccc(O)cc3)c2c1	80.8% (inactive)
CCCCN(CC)CC(CC)Nc1cc(OC)cc2cccnc12 (configuration not stated)	102% (inactive)
O=C(Nc1cccc2ccccc12)c1cc2ccccc2cc1O	17.7% (inactive)
C=C(C)[C@@H]1CC[C@]2(COCCC#N)CC[C@]3(C)[C@H](CC[C@@H]4[C@@](C)(CCCNCCC#N)[C@H](C(=C)C)CC[C@]43C)[C@@H]12	-20% [100 µM] (active)
Cc1ccc(-c2cn(C/C=C3\C=CN(S(=O)(=O)c4ccccc4)CC3)nn2)cc1	100% (inactive)
CN(C)c1ccc(-c2ccc(-c3ccc(C(=N)N)cc3)s2)cc1	89.9% (inactive)
CCOC(=O)c1nn(C2CCCCO2)c2ccc(NC(=O)CN3CCOCC3)cc12 (configuration not stated)	98.1% (inactive)
Cn1cc(-c2noc(-c3cn(C)c4ncc(Br)cc34)n2)c2cc(Cl)ccc21	48.9% (inactive)

SMILES	growth
Cc1cc2c(C(C)C)c(O)c(O)c(C=NCc3ccoc3)c2c(O)c1-c1c(C)cc2c(C(C)C)c(O)c(O)c(C=NCc3ccco3)c2c1O	60.2% (inactive)
Cc1cccc(C[C@H](NC(=O)Nc2ccc(C)cc2F)C(=O)N[C@@H]2C(=O)N3C[C@H](O)C[C@H]3C(=O)N3CCN(C)C[C@H]3C(=O)N[C@@H](C)C(=O)N3C[C@H](C)C[C@H]3C(=O)O[C@H]2C)c1	50.7% (inactive)
COc1cc2c(c(Br)c1N)-c1cc(Br)c(N)cc1C2=O	37% (inactive)
CCN(CC)CCSC(=O)C(O)(c1ccccc1)C1CCCC1 (configuration not stated)	110% (inactive)
CCN(CC)CCCOc1ccc2c(c1)O/C(=C\c1cccc(OC)c1)C2=O	86.7% (inactive)
CCOC(=O)/C(C#N)=C(\C)CCc1ccccc1	91.8% (inactive)
O=C(CCN1CCCCC1)c1ccc(Cl)cc1	99.9% (inactive)
C[C@H]1[C@H](C)CC[C@]2(C(=O)O)CC[C@]3(C)C(=CC[C@@H]4[C@@]5(C)C/C(=C/c6ccco6)C(=O)C(C)(C)[C@@H]5CC[C@]43C)[C@H]12	-80.1% [100 µM] (active)
Cc1ccc(NC(=O)N[C@@H](Cc2cc(F)cc(F)c2)C(=O)N[C@@H]2C(=O)N3CCC[C@H]3C(=O)N3CCOC[C@H]3C(=O)N[C@@H](C)C(=O)N3C[C@H](C)C[C@H]3C(=O)O[C@H]2C)cc1	47.6% (inactive)
CCCCOC(=O)c1c(C)[nH]c(/C=C2\N=C(c3ccc[nH]3)C=C2OC)c1C	-36.2% (active)
O=C(O)c1cn(C2CC2)c2cc(N3CCN(Cc4cc(Cl)ccc4O)CC3)c(F)cc2c1=O	74% (inactive)
C[n+]1cccc(NC(=O)c2ccc3ccc4ccc(C(=O)Nc5ccc[n+](C)c5)nc4c3n2)c1	37.7% (inactive)
O=c1cc(-c2ccccc2)oc2cc(OCc3cn(Cc4ccc(F)cc4)nn3)cc(O)c12	1.1% [100 µM] (active)
CCc1ccc(NC(=O)N[C@@H](Cc2cc(F)cc(F)c2)C(=O)N[C@@H]2C(=O)N3C[C@H](O)C[C@H]3C(=O)N3CCOC[C@H]3C(=O)N[C@@H](C)C(=O)N3C[C@H](C)C[C@H]3C(=O)O[C@H]2C)cc1	55.8% (inactive)
C=C(CC(=O)OC)C(C)=O	120% (inactive)
O=C1/C(=C\c2cn(CC(O)CN3CCCCC3)c3ccccc23)c2ccccc2N1c1c(Cl)cccc1Cl (configuration not stated)	-82.4% (active)
CC/C=C(\C)C(CCC)(CN=O)C(=O)OCC (configuration not stated)	98.9% (inactive)
CN(C)C(=S)Sc1ccc([N+](=O)[O-])cc1[N+](=O)[O-]	52.1% (inactive)
